# From publication PMC7862700, “An all-to-all approach to the identification of sequence-specific readers for epigenetic DNA modifications on cytosine”
# Assays:
# Test in all cases: DAPPL (digital affinity profiling via proximity ligation, sequencing); 10 mM Tris-HCl pH 7.5, 50 mM NaCl, 1 mM DTT, 4% glycerol, room temperature, 30 min; GST-TFs on glutathione beads, 16-mer random dsDNA library, 0.1% formaldehyde crosslink after washing; high values mean tight binding
# FLI1 = target: T1, FLI1 (Homo sapiens, UniProt Q01543 1-452); details: protein: recombinant; tags: N-terminal GST; dsDNA, one strand shown
# T1 sequence: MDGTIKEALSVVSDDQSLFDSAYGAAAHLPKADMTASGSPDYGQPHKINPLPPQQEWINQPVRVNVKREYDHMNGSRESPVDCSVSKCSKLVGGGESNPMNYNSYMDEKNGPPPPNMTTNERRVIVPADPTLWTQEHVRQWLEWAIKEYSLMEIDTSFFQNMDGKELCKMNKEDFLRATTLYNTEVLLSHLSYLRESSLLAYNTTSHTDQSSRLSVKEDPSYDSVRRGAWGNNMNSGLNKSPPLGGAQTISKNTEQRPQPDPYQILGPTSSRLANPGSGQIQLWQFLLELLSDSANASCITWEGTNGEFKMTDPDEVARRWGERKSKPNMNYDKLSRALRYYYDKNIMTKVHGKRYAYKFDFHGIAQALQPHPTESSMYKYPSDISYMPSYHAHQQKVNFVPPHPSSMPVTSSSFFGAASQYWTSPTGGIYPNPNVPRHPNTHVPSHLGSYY
# Method in brief: (§1)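 A tag-only sample was pooled with DNA-barcoded human transcription factors that had been expressed in yeast as GST fusions and captured on glutathione beads. The pools were incubated for 30 min at room temperature with 200 nmole of a random double-stranded 16-mer DNA library in Tris/NaCl/DTT/glycerol buffer, then washed, crosslinked with 0.1% formaldehyde, proximity-ligated (BsaI/T4 ligase, 1 h, 37 °C), PCR-amplified and sequenced on an Illumina NextSeq500. Binding signal is each hexamer's read frequency for a factor divided by its frequency for the tag-only sample.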
# ELK1 = target: T2, ELK1 (Homo sapiens, UniProt P19419 1-428); details: protein: recombinant; tags: N-terminal GST; dsDNA, one strand shown
# T2 sequence: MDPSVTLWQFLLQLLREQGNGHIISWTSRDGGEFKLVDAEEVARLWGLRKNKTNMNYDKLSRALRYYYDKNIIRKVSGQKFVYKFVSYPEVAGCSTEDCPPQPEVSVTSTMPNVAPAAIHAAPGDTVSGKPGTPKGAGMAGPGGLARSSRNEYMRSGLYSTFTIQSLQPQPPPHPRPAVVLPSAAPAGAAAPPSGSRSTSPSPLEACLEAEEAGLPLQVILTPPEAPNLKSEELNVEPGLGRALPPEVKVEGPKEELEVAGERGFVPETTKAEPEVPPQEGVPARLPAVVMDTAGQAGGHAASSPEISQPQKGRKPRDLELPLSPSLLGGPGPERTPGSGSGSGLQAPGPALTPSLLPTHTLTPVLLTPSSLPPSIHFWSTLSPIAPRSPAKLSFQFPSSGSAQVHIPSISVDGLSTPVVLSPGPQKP
# Method in brief: as §1
# GABPA = target: T3, GABPA (Homo sapiens, UniProt Q06546 1-454); details: protein: recombinant; tags: N-terminal GST; dsDNA, one strand shown
# T3 sequence: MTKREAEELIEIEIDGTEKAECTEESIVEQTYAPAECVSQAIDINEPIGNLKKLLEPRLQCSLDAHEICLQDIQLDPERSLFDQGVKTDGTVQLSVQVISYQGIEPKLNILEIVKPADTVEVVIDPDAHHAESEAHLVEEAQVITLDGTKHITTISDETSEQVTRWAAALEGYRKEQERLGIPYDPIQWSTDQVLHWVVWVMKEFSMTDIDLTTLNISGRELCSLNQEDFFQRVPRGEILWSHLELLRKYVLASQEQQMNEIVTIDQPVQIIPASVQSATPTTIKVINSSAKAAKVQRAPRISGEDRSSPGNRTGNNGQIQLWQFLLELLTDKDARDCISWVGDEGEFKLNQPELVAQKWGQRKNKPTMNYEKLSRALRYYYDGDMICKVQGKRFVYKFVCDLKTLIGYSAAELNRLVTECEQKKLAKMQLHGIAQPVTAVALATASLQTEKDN
# Method in brief: as §1
# ERG = target: T4, ERG (Homo sapiens, UniProt P11308 1-479); details: protein: recombinant; tags: N-terminal GST; dsDNA, one strand shown
# T4 sequence: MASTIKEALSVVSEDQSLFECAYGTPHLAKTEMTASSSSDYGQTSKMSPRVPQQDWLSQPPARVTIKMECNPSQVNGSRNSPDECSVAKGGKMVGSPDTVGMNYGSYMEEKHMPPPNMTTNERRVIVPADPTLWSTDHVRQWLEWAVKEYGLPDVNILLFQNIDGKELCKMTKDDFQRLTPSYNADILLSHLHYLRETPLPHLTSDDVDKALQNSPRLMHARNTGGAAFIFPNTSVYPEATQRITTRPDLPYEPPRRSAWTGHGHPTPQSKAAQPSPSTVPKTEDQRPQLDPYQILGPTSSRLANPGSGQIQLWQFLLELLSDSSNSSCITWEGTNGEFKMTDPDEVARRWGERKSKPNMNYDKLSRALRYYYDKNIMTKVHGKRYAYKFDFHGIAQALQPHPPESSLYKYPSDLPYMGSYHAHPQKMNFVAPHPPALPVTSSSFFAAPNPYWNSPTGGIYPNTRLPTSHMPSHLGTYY
# Method in brief: as §1
# ELF1 = ELF1 (Homo sapiens, UniProt P32519 1-619); details: protein: recombinant; tags: N-terminal GST; dsDNA, one strand shown
# Method in brief: as §1
# EHF = target: T5, EHF (Homo sapiens, UniProt Q9NZC4 1-300); details: protein: recombinant; tags: N-terminal GST; dsDNA, one strand shown
# T5 sequence: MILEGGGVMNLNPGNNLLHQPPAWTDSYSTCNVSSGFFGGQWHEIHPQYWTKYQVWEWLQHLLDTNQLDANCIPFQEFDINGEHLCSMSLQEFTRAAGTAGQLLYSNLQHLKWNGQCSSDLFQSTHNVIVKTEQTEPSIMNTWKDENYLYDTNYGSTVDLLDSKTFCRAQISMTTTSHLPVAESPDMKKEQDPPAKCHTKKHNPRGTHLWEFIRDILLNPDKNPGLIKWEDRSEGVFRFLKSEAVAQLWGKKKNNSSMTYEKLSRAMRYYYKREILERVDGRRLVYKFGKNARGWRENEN
# Method in brief: as §1
# SPI1 = SPI1 (Homo sapiens, UniProt P17947 1-270); details: protein: recombinant; tags: N-terminal GST; dsDNA, one strand shown
# Method in brief: as §1
# SPIB = SPIB (Homo sapiens, UniProt Q01892 1-262); details: protein: recombinant; tags: N-terminal GST; dsDNA, one strand shown
# Method in brief: as §1
# ELK3 = target: T6, ELK3 (Homo sapiens, UniProt P41970 1-407); details: protein: recombinant; tags: N-terminal GST; dsDNA, one strand shown
# T6 sequence: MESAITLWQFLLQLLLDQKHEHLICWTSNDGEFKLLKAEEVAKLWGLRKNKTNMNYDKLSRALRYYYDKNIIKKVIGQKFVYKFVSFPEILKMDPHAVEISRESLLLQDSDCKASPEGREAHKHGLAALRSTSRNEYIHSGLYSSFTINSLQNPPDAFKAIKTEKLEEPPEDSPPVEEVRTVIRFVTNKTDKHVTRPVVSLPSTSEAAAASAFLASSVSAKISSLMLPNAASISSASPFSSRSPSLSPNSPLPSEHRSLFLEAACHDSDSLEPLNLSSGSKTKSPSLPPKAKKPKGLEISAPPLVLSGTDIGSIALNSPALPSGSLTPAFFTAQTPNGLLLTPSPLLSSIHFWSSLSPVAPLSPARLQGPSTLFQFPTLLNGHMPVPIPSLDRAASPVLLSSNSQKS
# Method in brief: as §1
# FEV = target: T7, FEV (Homo sapiens, UniProt Q99581 1-238); details: protein: recombinant; tags: N-terminal GST; dsDNA, one strand shown
# T7 sequence: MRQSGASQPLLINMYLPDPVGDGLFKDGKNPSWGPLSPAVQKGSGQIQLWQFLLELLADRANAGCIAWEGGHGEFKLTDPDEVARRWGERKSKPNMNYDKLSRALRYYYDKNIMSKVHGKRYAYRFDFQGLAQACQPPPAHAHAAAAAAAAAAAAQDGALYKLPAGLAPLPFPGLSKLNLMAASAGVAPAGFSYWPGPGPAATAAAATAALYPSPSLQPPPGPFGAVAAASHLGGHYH
# Method in brief: as §1
# ETV5 = ETV5 (Homo sapiens, UniProt P41161 1-510); details: protein: recombinant; tags: N-terminal GST; dsDNA, one strand shown
# Method in brief: as §1
# HSF1 = HSF1 (Homo sapiens, UniProt Q00613 1-529); details: protein: recombinant; tags: N-terminal GST; chain copies: 3; dsDNA, one strand shown
# Method in brief: as §1
# SPIC = target: T8, SPIC (Homo sapiens, UniProt Q8N5J4 1-248); details: protein: recombinant; tags: N-terminal GST; dsDNA, one strand shown
# T8 sequence: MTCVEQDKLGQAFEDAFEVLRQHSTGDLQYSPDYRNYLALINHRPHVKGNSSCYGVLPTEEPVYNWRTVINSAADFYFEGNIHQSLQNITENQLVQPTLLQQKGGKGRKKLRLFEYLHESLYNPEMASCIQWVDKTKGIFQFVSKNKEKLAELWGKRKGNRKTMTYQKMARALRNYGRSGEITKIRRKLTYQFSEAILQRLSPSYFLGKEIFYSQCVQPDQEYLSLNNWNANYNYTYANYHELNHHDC
# Method in brief: as §1
# ELF4 = ELF4 (Homo sapiens, UniProt Q99607 1-663); details: protein: recombinant; tags: N-terminal GST; dsDNA, one strand shown
# Method in brief: as §1
# ELK4 = target: T9, ELK4 (Homo sapiens, UniProt P28324-2 1-405); details: protein: recombinant; tags: N-terminal GST; dsDNA, one strand shown
# T9 sequence: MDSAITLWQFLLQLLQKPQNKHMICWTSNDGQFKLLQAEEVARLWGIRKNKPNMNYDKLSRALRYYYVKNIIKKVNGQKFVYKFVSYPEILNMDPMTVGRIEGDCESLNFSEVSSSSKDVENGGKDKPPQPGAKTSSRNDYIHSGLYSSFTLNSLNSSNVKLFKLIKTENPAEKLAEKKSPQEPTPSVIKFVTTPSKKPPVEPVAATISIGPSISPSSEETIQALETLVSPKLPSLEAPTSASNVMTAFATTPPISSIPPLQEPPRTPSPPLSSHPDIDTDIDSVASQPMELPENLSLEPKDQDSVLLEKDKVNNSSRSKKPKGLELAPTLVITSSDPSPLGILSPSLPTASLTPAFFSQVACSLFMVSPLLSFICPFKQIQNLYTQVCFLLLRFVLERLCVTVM
# Method in brief: as §1
# ETV2 = target: T10, ETV2 (Homo sapiens, UniProt O00321 1-342); details: protein: recombinant; tags: N-terminal GST; dsDNA, one strand shown
# T10 sequence: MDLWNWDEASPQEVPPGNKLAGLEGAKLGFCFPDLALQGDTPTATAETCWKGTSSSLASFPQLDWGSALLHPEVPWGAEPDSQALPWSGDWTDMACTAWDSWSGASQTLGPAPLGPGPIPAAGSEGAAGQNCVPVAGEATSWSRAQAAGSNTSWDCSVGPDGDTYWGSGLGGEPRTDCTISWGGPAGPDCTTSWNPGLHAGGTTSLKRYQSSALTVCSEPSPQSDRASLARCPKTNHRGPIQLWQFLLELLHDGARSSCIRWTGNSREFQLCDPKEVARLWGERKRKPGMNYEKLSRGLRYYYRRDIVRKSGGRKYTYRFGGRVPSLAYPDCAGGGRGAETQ
# Method in brief: as §1
# ELF3 = target: T11, ELF3 (Homo sapiens, UniProt P78545 1-371); details: protein: recombinant; tags: N-terminal GST; dsDNA, one strand shown
# T11 sequence: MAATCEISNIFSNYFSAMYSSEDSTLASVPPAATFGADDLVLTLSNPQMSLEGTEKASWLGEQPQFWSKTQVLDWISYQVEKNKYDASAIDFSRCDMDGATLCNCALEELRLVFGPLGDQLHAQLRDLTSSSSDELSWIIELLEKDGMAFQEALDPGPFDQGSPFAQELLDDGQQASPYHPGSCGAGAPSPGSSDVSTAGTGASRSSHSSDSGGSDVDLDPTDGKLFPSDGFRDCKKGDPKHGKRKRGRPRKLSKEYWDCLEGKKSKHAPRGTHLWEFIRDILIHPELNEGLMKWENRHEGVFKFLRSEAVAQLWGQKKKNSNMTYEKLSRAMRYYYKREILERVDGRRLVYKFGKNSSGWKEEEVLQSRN
# Method in brief: as §1
# ETV1 = ETV1 (Homo sapiens, UniProt P50549 1-477); details: protein: recombinant; tags: N-terminal GST; dsDNA, one strand shown
# Method in brief: as §1
# Sequence of ETV5 (P41161 whole entry): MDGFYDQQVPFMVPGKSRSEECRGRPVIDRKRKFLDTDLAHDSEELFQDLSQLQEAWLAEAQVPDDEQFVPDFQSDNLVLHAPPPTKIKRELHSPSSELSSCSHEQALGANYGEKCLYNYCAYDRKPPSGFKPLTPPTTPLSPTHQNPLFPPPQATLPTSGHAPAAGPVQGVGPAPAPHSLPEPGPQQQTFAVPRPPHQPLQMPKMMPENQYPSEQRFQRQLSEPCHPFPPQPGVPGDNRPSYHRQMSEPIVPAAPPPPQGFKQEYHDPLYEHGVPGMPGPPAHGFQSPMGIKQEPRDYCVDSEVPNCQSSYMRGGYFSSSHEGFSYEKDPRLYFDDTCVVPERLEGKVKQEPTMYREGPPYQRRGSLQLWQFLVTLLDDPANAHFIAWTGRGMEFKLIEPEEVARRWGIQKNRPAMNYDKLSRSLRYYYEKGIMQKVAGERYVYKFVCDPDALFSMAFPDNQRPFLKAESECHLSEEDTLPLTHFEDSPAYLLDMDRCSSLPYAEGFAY
# Sequence of SPIB (Q01892 whole entry): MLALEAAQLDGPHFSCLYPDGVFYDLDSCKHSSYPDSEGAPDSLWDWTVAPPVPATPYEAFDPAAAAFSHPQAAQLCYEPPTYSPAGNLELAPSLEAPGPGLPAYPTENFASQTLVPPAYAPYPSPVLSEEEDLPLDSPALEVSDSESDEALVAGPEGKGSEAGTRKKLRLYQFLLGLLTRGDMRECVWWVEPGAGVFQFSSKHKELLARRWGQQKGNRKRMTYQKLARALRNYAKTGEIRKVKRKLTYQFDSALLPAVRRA
# Sequence of HSF1 (Q00613 whole entry): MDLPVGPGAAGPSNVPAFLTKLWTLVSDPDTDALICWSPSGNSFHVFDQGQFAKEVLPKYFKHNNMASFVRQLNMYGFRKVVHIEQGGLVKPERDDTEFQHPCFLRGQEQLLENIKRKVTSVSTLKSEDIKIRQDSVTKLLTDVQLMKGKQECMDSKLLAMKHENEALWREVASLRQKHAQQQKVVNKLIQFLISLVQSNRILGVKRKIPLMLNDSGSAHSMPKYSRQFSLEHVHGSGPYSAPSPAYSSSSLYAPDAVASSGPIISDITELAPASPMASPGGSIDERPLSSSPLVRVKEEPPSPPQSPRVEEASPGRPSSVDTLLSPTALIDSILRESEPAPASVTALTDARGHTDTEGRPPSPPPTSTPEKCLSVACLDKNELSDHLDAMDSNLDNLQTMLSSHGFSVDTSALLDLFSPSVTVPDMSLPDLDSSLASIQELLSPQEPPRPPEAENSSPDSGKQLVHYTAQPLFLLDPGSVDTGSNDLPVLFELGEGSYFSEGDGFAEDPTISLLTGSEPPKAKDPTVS
# Sequence of ELF1 (P32519 whole entry): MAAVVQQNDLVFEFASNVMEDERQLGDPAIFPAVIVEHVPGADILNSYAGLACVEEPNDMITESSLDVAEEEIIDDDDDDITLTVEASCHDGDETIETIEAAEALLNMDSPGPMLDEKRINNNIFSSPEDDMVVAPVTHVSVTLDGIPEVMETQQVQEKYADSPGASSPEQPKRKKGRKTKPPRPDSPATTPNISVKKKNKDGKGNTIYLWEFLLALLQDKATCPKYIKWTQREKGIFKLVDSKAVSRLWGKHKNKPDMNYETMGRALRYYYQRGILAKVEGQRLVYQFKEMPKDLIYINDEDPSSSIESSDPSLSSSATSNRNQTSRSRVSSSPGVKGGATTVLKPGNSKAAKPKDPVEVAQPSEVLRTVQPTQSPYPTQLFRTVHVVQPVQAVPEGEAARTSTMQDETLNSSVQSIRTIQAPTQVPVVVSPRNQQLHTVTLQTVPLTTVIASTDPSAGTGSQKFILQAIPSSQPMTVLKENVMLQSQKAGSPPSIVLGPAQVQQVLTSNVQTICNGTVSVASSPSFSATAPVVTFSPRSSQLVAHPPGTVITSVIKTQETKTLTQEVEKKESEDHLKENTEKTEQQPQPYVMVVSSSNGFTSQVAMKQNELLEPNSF
# Sequence of ETV1 (P50549 whole entry): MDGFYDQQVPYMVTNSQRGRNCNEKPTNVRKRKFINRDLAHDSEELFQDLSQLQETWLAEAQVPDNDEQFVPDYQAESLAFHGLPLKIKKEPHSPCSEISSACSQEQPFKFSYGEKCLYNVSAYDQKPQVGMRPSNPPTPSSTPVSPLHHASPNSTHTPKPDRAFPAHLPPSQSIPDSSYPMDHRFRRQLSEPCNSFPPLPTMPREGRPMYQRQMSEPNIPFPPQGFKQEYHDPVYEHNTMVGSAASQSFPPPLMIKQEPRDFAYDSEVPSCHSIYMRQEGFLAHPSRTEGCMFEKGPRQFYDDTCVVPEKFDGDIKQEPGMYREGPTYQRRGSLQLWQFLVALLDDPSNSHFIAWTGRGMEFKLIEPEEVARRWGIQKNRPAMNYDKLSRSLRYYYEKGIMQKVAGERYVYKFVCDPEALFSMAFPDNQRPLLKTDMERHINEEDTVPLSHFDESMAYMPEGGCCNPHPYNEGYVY
# Sequence of ELF4 (Q99607 whole entry): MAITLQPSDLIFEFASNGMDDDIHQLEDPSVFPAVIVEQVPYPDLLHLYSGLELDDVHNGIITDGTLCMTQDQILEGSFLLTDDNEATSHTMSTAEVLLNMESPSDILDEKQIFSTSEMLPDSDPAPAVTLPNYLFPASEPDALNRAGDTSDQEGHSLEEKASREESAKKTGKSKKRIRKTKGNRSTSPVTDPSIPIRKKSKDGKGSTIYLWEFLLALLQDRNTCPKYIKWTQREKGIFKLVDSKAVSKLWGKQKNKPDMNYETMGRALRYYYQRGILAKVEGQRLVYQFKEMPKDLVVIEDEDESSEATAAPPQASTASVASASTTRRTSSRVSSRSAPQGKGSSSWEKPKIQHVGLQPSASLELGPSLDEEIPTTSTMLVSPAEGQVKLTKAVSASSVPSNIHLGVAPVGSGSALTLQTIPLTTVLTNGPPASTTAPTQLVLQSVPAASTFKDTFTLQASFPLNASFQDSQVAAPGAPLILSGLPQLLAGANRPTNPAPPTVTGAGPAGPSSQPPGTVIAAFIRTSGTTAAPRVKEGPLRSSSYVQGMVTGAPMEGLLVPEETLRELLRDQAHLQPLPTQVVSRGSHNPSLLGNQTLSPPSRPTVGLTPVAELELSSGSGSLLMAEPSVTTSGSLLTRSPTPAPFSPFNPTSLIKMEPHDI
sequence,measurement,setting,value
TGCCTG,binding signal,FLI1,"1.17 fold enrichment (6-mer frequency, TF over GST control)"
same,binding signal,ELK1,"1.27 fold enrichment (6-mer frequency, TF over GST control)"
same,binding signal,GABPA,"1.32 fold enrichment (6-mer frequency, TF over GST control)"
same,binding signal,ERG,"1.32 fold enrichment (6-mer frequency, TF over GST control)"
same,binding signal,ELF1,"1.33 fold enrichment (6-mer frequency, TF over GST control)"
same,binding signal,EHF,"1.36 fold enrichment (6-mer frequency, TF over GST control)"
same,binding signal,SPI1,"1.26 fold enrichment (6-mer frequency, TF over GST control)"
same,binding signal,SPIB,"1.29 fold enrichment (6-mer frequency, TF over GST control)"
same,binding signal,ELK3,"1.59 fold enrichment (6-mer frequency, TF over GST control)"
same,binding signal,FEV,"1.16 fold enrichment (6-mer frequency, TF over GST control)"
same,binding signal,ETV5,"1.37 fold enrichment (6-mer frequency, TF over GST control)"
same,binding signal,HSF1,"1.05 fold enrichment (6-mer frequency, TF over GST control)"
same,binding signal,SPIC,"1.32 fold enrichment (6-mer frequency, TF over GST control)"
same,binding signal,ELF4,"1.22 fold enrichment (6-mer frequency, TF over GST control)"
same,binding signal,ELK4,"1.25 fold enrichment (6-mer frequency, TF over GST control)"
same,binding signal,ETV2,"1.2 fold enrichment (6-mer frequency, TF over GST control)"
same,binding signal,ELF3,"1.05 fold enrichment (6-mer frequency, TF over GST control)"
same,binding signal,ETV1,"1.49 fold enrichment (6-mer frequency, TF over GST control)"
